These results are taken from article PMC5540273 (PLoS ONE, 2017).

Molecules are shown by their SMILES.

Test systems include RIOK1; RIOK2; RIOK3; RIPK1; RIPK2; RIPK4; RIPK5; ROCK1; ROCK2; ROS1.
Common to all, as to settings: concentration: 1 μM, replicates: in singlicate; n = 1
Assay [1] deals with RPS6KA4(Kin.Dom.1-N-terminal).
For assay [2], the system named is RPS6KA4(Kin.Dom.2-C-terminal).
The test system of assay [3] is RPS6KA5(Kin.Dom.1-N-terminal).
For assay [4], the system named is RPS6KA5(Kin.Dom.2-C-terminal).
Assay [5] relates to T1, RSK1(Kin.Dom.1-N-terminal).
T1 construct: gene RPS6KA1

For assay [6], the system named is T2, RSK1(Kin.Dom.2-C-terminal).
T2 construct: gene RPS6KA1

The test system of assay [7] is T3, RSK2(Kin.Dom.1-N-terminal).
T3 construct: gene RPS6KA3

Assay [8] concerns T4, RSK2(Kin.Dom.2-C-terminal).
T4 construct: gene RPS6KA3

For assay [9], the system named is T5, RSK3(Kin.Dom.1-N-terminal).
T5 construct: gene RPS6KA2

Assay [10] concerns T6, RSK3(Kin.Dom.2-C-terminal).
T6 construct: gene RPS6KA2
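Also: KINOMEscan kinase panel screen.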

Take `NCCC(NC(=O)c1cc(Br)c(-c2ccnc3[nH]ccc23)s1)c1ccccc1.O=C(O)C(F)(F)F.O=C(O)C(F)(F)F` (centres unmarked) [GSK1307810]: the “%Inh” value in the assay with RIOK1 turned out to be 100%; with RIOK2, 97.9%; with RIOK3 it was 100%; in the assay on RIPK1 it was 81%; with RIPK2, 4%; in the assay with RIPK4, 0%. Moreover, the “%Inh” value with RIPK5 is given as 1%; in the assay on ROCK1, 100%; with ROCK2, 99.8%; in the assay on ROS1, 29%; in assay [1] it was 44%; in assay [2], 39%. Moreover, the “%Inh” value came out at 46% in assay [3]; 46% in assay [4]; 37% in assay [5]; 31% in assay [6]; 44% in [7]; 0% in assay [8]. Moreover, the “%Inh” value is 13% in assay [9] and 0% in assay [10].
For the compound `COc1ccc(C2=C(Nc3cccc(O)c3)C(=O)NC2=O)cc1` [SB-390766], the “%Inh” value in the assay on RIOK1 is 22%; with RIOK2 it was 0%; in the assay with RIOK3, 0%; with RIPK1, 0%; in the assay with RIPK2, 32%; in the assay on RIPK4, 10%. In addition, the “%Inh” value in the assay with RIPK5 is given as 0%; in the assay with ROCK1, 18%; in the assay on ROCK2, 19%; with ROS1 it was 0%; in assay [1] it was 0%; in assay [2], 0%. Moreover, the “%Inh” value in assay [3] was 2%; in [4], 0%; in assay [5], 32%; in assay [6], 0%; in assay [7], 24%; in assay [8], 96.4%. The entries for the “%Inh” value in assay [9] and in assay [10] were 3% and 21%, respectively.
As for `CN(C)CCOc1ccc(-c2cc(-c3ccc(Cl)c(O)c3)c(-c3ccncc3)[nH]2)cc1.Cl.Cl` [SB-684387], the “%Inh” value in the assay with RIOK1 stood at 0%; in the assay on RIOK2, 32%; with RIOK3 it was 0%; in the assay on RIPK1, 36%; in the assay on RIPK2, 88%; in the assay with RIPK4 it was 7%. In addition, the “%Inh” value was determined as 13% in the assay with RIPK5; 99.2% in the assay on ROCK1; 98.9% in the assay on ROCK2; 10% in the assay with ROS1; 0% in assay [1]; 23% in assay [2]. For the same compound, the “%Inh” value in assay [3] is recorded as 0%; in assay [4], 33%; in assay [5], 10%; in [6] it was 23%; in assay [7] it was 3%; in assay [8], 8%. Moreover, the results for the “%Inh” value in assay [9] and in [10] were 4% and 0%, respectively.
With `O=C(Nc1n[nH]c2cc(-c3cccs3)ccc12)C1CC1` [SB-731284], the “%Inh” value in the assay on RIOK1 stood at 85%; in the assay on RIOK2, 18%; in the assay with RIOK3, 82%; in the assay with RIPK1 it was 59%; in the assay on RIPK2 it was 4%; with RIPK4, 10%. The “%Inh” value with RIPK5 is recorded as 48%; with ROCK1, 31%; in the assay with ROCK2, 32%; in the assay on ROS1, 0%; in [1], 0%; in assay [2] it was 11%. The “%Inh” value in [3] was 0%; in assay [4], 0%; in assay [5], 8%; in [6], 0%; in [7] it was 41%; in [8] it was 0%. Besides, the “%Inh” value in [9] and in [10] was 0% in each case.
In the case of `Cc1ccccc1CC(=O)N1CCc2cc(-c3cn(C)c4ncnc(N)c34)ccc21` [GSK2603346], the “%Inh” value worked out at 8% in the assay with RIOK1; 31% with RIOK2; 100% in the assay with RIOK3; 100% with RIPK1; 63% in the assay on RIPK2; 0% in the assay with RIPK4. Moreover, the “%Inh” value with RIPK5 stood at 69%; with ROCK1, 10%; with ROCK2, 14%; with ROS1, 2%; in [1] it was 11%; in assay [2], 0%. For the same compound, the “%Inh” value in [3] was determined as 20%; in [4] it was 0%; in assay [5], 0%; in assay [6] it was 4%; in assay [7], 0%; in assay [8], 6%. Besides, the “%Inh” value in assay [9] is on record as 24%; in assay [10] it was 0%.
With `Nc1ncnc2scc(-c3ccc(NC(=O)Cc4cc(F)ccc4F)cc3)c12.O=C(O)C(F)(F)F` [SB-731254-M], the “%Inh” value in the assay on RIOK1 worked out at 0%; in the assay on RIOK2 it was 13%; in the assay on RIOK3, 1%; in the assay with RIPK1 it was 0%; in the assay on RIPK2, 23%; in the assay on RIPK4, 20%. For the same compound, the “%Inh” value in the assay on RIPK5 was 53%; in the assay with ROCK1, 0%; with ROCK2 it was 0%; in the assay on ROS1 it was 17%; in [1], 21%; in [2], 15%. Besides, the “%Inh” value in assay [3] is listed as 8%; in assay [4] it was 0%; in assay [5], 0%; in assay [6], 14%; in [7], 15%; in [8] it was 0%. The “%Inh” value in [9] is listed as 0%; in assay [10] it was 6%.
For the compound `CS(=O)(=O)c1cccc(CNc2nc(Nc3ccc4c(c3)CCC(=O)N4)ncc2C(F)(F)F)c1`, the “%Inh” value with RIOK1 was 62%; with RIOK2, 0%; with RIOK3 it was 59%; in the assay with RIPK1 it was 0%; in the assay on RIPK2, 2%; in the assay on RIPK4, 17%. Moreover, the “%Inh” value was determined as 0% with RIPK5; 0% in the assay on ROCK1; 0% in the assay with ROCK2; 31% with ROS1; 26% in assay [1]; 0% in assay [2]. Further, the “%Inh” value in assay [3] amounted to 0%; in assay [4] it was 5%; in assay [5], 44%; in [6], 0%; in assay [7] it was 80%; in assay [8], 0%. In addition, the figures for the “%Inh” value in assay [9] and in assay [10] were 59% and 0%, respectively.
With `Cl.O=C(Nc1ccc(Oc2ccc3[nH]c(NC(=O)c4ccco4)nc3c2)cc1)Nc1cc(C(F)(F)F)ccc1F` [GW683134], the “%Inh” value in the assay with RIOK1 is listed as 1%; in the assay with RIOK2, 7%; in the assay with RIOK3, 0%; with RIPK1, 86%; with RIPK2 it was 43%; in the assay on RIPK4 it was 6%. The “%Inh” value with RIPK5 worked out at 0%; in the assay on ROCK1, 78%; in the assay on ROCK2 it was 23%; in the assay on ROS1, 3%; in assay [1], 16%; in [2], 0%. Further, the “%Inh” value is on record as 14% in [3]; 6% in [4]; 0% in assay [5]; 16% in assay [6]; 3% in [7]; 3% in assay [8]. In addition, the “%Inh” value in assay [9] stood at 54%; in assay [10], 9%.
`CN(C)c1ncnc2nc[nH]c12` [SKF-31736]: the “%Inh” value with RIOK1 was found to be 0%; in the assay with RIOK2, 0%; with RIOK3, 0%; in the assay on RIPK1 it was 0%; with RIPK2, 0%; with RIPK4, 26%. In addition, the “%Inh” value in the assay with RIPK5 is on record as 10%; with ROCK1 it was 58%; in the assay with ROCK2, 31%; in the assay on ROS1 it was 0%; in assay [1] it was 1%; in [2] it was 0%. The “%Inh” value is reported as 0% in [3]; 11% in [4]; 0% in assay [5]; 0% in assay [6]; 39% in assay [7]; 0% in assay [8]. Also, the “%Inh” value in [9] and in assay [10] was 0% each time.
As to `CN(c1ccc(NC(=O)Nc2cccc(Cl)c2)cc1)c1ccnc(N)n1.Cl` [GW830707], the “%Inh” value in the assay on RIOK1 was 0%; with RIOK2, 0%; in the assay with RIOK3, 0%; with RIPK1 it was 0%; in the assay with RIPK2 it was 1%; in the assay with RIPK4 it was 5%. For the same compound, the “%Inh” value turned out to be 0% with RIPK5; 53% with ROCK1; 35% in the assay on ROCK2; 12% in the assay with ROS1; 21% in assay [1]; 0% in assay [2]. The “%Inh” value in [3] is 4%; in [4], 0%; in assay [5], 0%; in assay [6], 0%; in [7], 0%; in assay [8] it was 0%. Further, the “%Inh” value in assay [9] and in assay [10] was 0% throughout.
